Our source for the activation (% of control) values is PubChem BioAssay AID932 (The Scripps Research Institute Molecular Screening Center, 2007).

The campaign covered roughly 200,000 compounds. About 5,100 (2.5%) were called active. The entries come from a sample that favours actives as a whole. Unmarked numbers belong to inactive results.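 How the source made its calls: active means activation above the screen-wide mean activation plus 3 SD (cut at about 130% in these data); inactive means the rest.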

This experiment can be described thus: STAT1 signaling activators, primary screen, cell-based, HTS, luciferase reporter (AID 932).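 Further: raw ratio to IFN-gamma control signal so 100% means no change and 0% no light.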 Conditions: NIH 3T3 STAT1-luciferase reporter, IFN-gamma, luminescence; at 5.5 µM; hits give high values; 100% = IFN-gamma alone, no compound. For orientation: A reporter such as luciferase makes a cellular process visible.
As to `C/C(CC(=O)Nc1ccc(C)cc1C)=N\NC(=O)C(C)C`, the activation (% of control) is 102%.

In the case of `CC(=O)c1sc(N/N=C/c2ccc(C(C)C)cc2)nc1C`, the activation (% of control) is 158% (active).

As to `N#Cc1c(N)nc2c(c1N)CC(C(F)(F)F)O2` (stereo not drawn), the activation (% of control) is 92.8%.

On to `COc1ccc(-n2nc(C(=O)NCC(=O)Nc3cccc(C)n3)c3ccccc3c2=O)cc1`, for which the activation (% of control) was 99.9%.

Consider `O=C(NCCCN1CCN(c2ccc(F)cc2)CC1)Nc1ccc([N+](=O)[O-])cc1`, for which the activation (% of control) was 88.3%.

For the molecule `COc1ccc(/C=C/C(=O)N2CCCC2)cc1OC`, the activation (% of control) was 84.7%.

As to `O=C(N/N=C/c1ccc([N+](=O)[O-])cc1)C(=O)N1CCCC1`, the activation (% of control) was 107%.

Consider `COc1ccc(CCNC(=O)c2ccco2)cc1`, for which the activation (% of control) is 109%.

Consider `CCN(CC)c1ccc(C(=O)OCC(=O)c2ccco2)cc1`, for which the activation (% of control) is 149% (active).

On to `O=C(NNC(=S)Nc1ccc(Br)cc1Cl)c1ccco1`, for which the activation (% of control) is 140% (active).

On to `Cn1c(=O)c2c(ncn2CC(=O)N/N=C/c2cn[nH]c2-c2ccc(F)cc2)n(C)c1=O`, for which the activation (% of control) is 109%.

For `Cc1noc(C)c1S(=O)(=O)Nc1ccc(C(=O)N2CCN(c3ccc(F)cc3)CC2)cc1`, the activation (% of control) was 98.8%.

Regarding `COc1ccc(Br)cc1CN(C)CC(=O)Nc1cc(Cl)cc(Cl)c1`, the activation (% of control) is 105%.

Take `CC(=O)c1sc(NC(=O)c2cccc3ccccc23)nc1C`: the activation (% of control) is 114%.

Take `Cc1nc(Cl)c2oc3ccccc3c2n1`: the activation (% of control) was 103%.

Consider `Cc1cc(NC(=O)CSc2nnc(Nc3ccccc3F)s2)no1`, for which the activation (% of control) was 102%.

Consider `O=C(Nc1ccccc1)c1nnsc1S(=O)(=O)c1ccc(Cl)cc1`, for which the activation (% of control) is 90%.

Consider `COc1cc(C(=O)N[C@@H](C)C(=O)NCc2ccco2)cc(OC)c1OC`, for which the activation (% of control) is 102%.

As for `Cc1cccc(NC(=O)/C=C/c2ccc3c(c2)OCO3)n1`, the activation (% of control) is 135% (active).

As for `COc1nc(-c2ccc(Cl)cc2)ccc1-c1noc(-c2cccs2)n1`, the activation (% of control) is 108%.

For `COc1ccc2nc(Nc3nc(-c4cc5ccccc5oc4=O)cs3)sc2c1`, the activation (% of control) is 103%.

In the case of `NC(=O)c1ccccc1N=Cc1ccc2ccccc2c1`, the activation (% of control) is 124%.

For `O=C(CSc1nnc2ccc(-c3ccncc3)nn12)N1CCCCC1`, the activation (% of control) was 95.3%.

As to `O=C(Nc1nc(-c2ccc(-c3ccccc3)cc2)cs1)c1cnccn1`, the activation (% of control) is 113%.

For `CC(C)OC(=O)CN1CCN(c2ccc(Cl)cc2)CC1`, the activation (% of control) is 92.2%.

As to `O=C(CSc1nnc2ccccn12)c1ccccc1`, the activation (% of control) is 123%.

Consider `Cc1ccc(NC(=O)c2sccc2C)cc1[N+](=O)[O-]`, for which the activation (% of control) was 138% (active).

As to `O=C(Nc1ccccc1)c1ccc2c(c1)OCO2`, the activation (% of control) was 110%.

On to `Cc1ccc(C)c(NC(=O)CCC(=O)NNC(=O)c2cccs2)c1`, for which the activation (% of control) was 101%.

Regarding `Cc1[nH]nc(SCC(=O)NCC(C)C)c1[N+](=O)[O-]`, the activation (% of control) was 102%.

With `CCOC(=O)/C(C#N)=C/c1ccc(N2CCN(Cc3ccccc3)CC2)cc1`, the activation (% of control) is 107%.

For the molecule `Cc1c(C(=O)NCc2ccccc2)cnn1-c1ccccc1`, the activation (% of control) was 101%.

In the case of `Cc1ccc(S(=O)(=O)N(C)C)cc1NC(=O)c1ccccc1Br`, the activation (% of control) is 106%.

Take `COc1ccc(-c2csc(Nc3ccccn3)n2)cc1`: the activation (% of control) was 110%.

For `CC(C)c1ccc(C(=O)NCCCc2ccccc2)cc1`, the activation (% of control) was 131% (active).

Take `O=C(Nc1ccc(Br)cn1)c1ccc([N+](=O)[O-])o1`: the activation (% of control) was 108%.

As to `CC1CCN(S(=O)(=O)c2ccc3ncn(CC(=O)N(C)C4CCCCC4)c(=O)c3c2)CC1`, the activation (% of control) is 100%.

As to `Cc1cccc(C)c1NC(=O)C(c1ccccc1)N1CC(=O)Nc2ccccc21` (stereo not drawn), the activation (% of control) was 94.6%.

As to `Cc1ccc(NC(=O)Cn2c(=O)n(CCC(=O)NC3CCN(Cc4ccccc4)CC3)c(=O)c3ccccc32)cc1`, the activation (% of control) is 101%.

On to `C=CCn1c(SCC(N)=O)nnc1-c1cc2c(s1)CCC(CC)C2` (stereo not drawn), for which the activation (% of control) is 121%.

For the molecule `COc1ccc(/C=C/C(=O)Nc2ccc(C34CC5CC(CC(O)(C5)C3)C4)cc2)cc1OC`, the activation (% of control) is 141% (active).

On to `CC1(C)CC(=O)C2=C(C1)Nc1cc(C(=O)c3ccccc3)ccc1NC2c1ccccn1` (stereo not drawn), for which the activation (% of control) was 104%.

For `CC(=O)c1sc(NC(=O)C2=NN(c3ccccc3)C(=O)CC2)nc1C`, the activation (% of control) is 98.2%.

With `Cc1[nH]n(-c2ccc(Cl)cc2)c(=O)c1/C=N/n1c(C)nc2ccccc2c1=O`, the activation (% of control) is 99.3%.

Take `O=C(CN1CCN(c2ccc(O)cc2)CC1)NC1CCCc2ccccc21` (stereo not drawn): the activation (% of control) is 101%.

Take `COc1ccc(NC(=O)Nc2ccc3nsnc3c2)cc1`: the activation (% of control) is 146% (active).

Consider `CCOC(=O)CSc1nc2ccc(C)cc2[nH]1`, for which the activation (% of control) is 111%.

Regarding `Cc1nc2sc(C(=O)c3ccccc3)c(N)c2c2c1CCCC2`, the activation (% of control) is 113%.

For the molecule `Cc1ccc(C(=O)Nc2ccc(C)c(S(=O)(=O)N(C)C)c2)s1`, the activation (% of control) is 141% (active).

Turning to `CN(CCOc1ccc(Br)cc1)CC(=O)Nc1cccc(S(=O)(=O)NC2=NCCC2)c1`, the activation (% of control) was 97.5%.

As for `O=C(Cn1c(-c2ccccn2)nc2ccccc21)NCCN1CCOCC1`, the activation (% of control) was 101%.

Consider `Cc1c(Br)ccc(NC(=O)COc2ccccc2C(N)=O)c1C`, for which the activation (% of control) was 97.9%.

Take `CC(O)CNCCOc1cccc(Oc2ccccc2)c1` (stereo not drawn): the activation (% of control) was 102%.

With `CC(=O)c1sc(NC(=O)c2ccc(C)cc2)nc1C`, the activation (% of control) was 161% (active).

Consider `CNC(=S)Nc1ccc([N+](=O)[O-])cc1`, for which the activation (% of control) was 96.9%.

On to `Cc1ccc(NC(=S)Nc2ncccc2C)c(C)c1`, for which the activation (% of control) was 134% (active).

For `C#CCSc1nnc(-c2sc3ccccc3c2Cl)o1`, the activation (% of control) was 140% (active).

Turning to `Cn1c(=N)n(CC(O)c2cccs2)c2ccccc21` (stereo not drawn), the activation (% of control) was 95.5%.

`Cc1cccc(N2CCN(C(=O)/C=C/c3ccco3)CC2)c1C`: the activation (% of control) was 99.5%.

Regarding `Cc1nn2cc(-c3ccc(Cl)cc3)cnc2c1Br`, the activation (% of control) was 140% (active).

For `CN(C)Cc1ccc(F)cc1Sc1cc(Cl)ccc1Cl`, the activation (% of control) was 98.7%.

With `COC(=O)c1ccc(-n2cnc3ccccc32)nc1`, the activation (% of control) was 129% (active).

In the case of `O=C(Cn1cc(C(F)(F)F)ccc1=O)N/N=C/c1ccc(Cl)cc1Cl`, the activation (% of control) is 116%.

Consider `Cc1ccccc1N(C(=O)Cc1cccs1)C(C(=O)NC1CCCCC1)c1cn(C)nc1C` (stereo not drawn), for which the activation (% of control) was 96.2%.

For the molecule `OC1CCCN(c2ncnc3c2nnn3Cc2c(F)cccc2Cl)C1` (stereo not drawn), the activation (% of control) is 102%.

As for `O=C1CC(c2ccccc2)=NN1c1ccc([N+](=O)[O-])cc1`, the activation (% of control) was 104%.

On to `COc1ccccc1-c1nnc(NC(=O)c2ccc3ncsc3c2)o1`, for which the activation (% of control) is 122%.

Consider `O=c1c2c(ncn1Cc1ccccc1)nc1n2CCC1`, for which the activation (% of control) was 96.7%.

Take `NS(=O)(=O)c1ccc(NC(=S)Nc2ccc(Br)c(Cl)c2)cc1`: the activation (% of control) was 94.5%.

Regarding `CC(=O)Nc1ccc(NC(=S)NC(=O)/C=C/c2ccccc2)cc1`, the activation (% of control) was 87.3%.

For `Cc1ccnc(N2CCCC(C(=O)Nc3cc(F)ccc3C)C2)n1` (stereo not drawn), the activation (% of control) was 104%.

Consider `O=C(O)c1ccn(COc2ccc(Br)cc2)n1`, for which the activation (% of control) was 101%.

Regarding `Cc1cccc(NC(=O)c2ccccc2NC(=O)C(C)(C)C)n1`, the activation (% of control) was 95.8%.

Regarding `O=C(N/N=C/c1ccc2c(c1)OCO2)C(=O)N1CCCC1`, the activation (% of control) is 132% (active).

`Cc1cccc(NC(=O)c2ccc3nsnc3c2)c1C`: the activation (% of control) is 104%.

In the case of `Cc1ccc(-c2nc3ccccc3[nH]2)cc1N`, the activation (% of control) is 118%.

Take `COc1ccc(-n2cc(CN(C)Cc3n[nH]c(=O)[nH]3)c(-c3cccc(F)c3)n2)cc1`: the activation (% of control) was 104%.

On to `CNc1nc(Nc2ccc(C)c(Cl)c2)nc(N)c1[N+](=O)[O-]`, for which the activation (% of control) is 142% (active).

With `COC(=O)CCC(=O)N1CCCC(CO)(Cc2ccccc2)C1` (stereo not drawn), the activation (% of control) was 146% (active).

For `CC(C)n1c(=O)[nH]c2cc(C(=O)Nc3ccccc3)ccc21`, the activation (% of control) was 128%.

Take `COc1ccc(-c2cn3ccsc3n2)cc1`: the activation (% of control) was 135% (active).

Turning to `Cc1ccc(SCCN2C(=O)NC(C)(C)C2=O)cc1`, the activation (% of control) was 103%.

Turning to `COc1ccc(N2CCN(C(=O)/C(C#N)=C/c3ccccc3)CC2)cc1`, the activation (% of control) is 105%.

Turning to `CC(=O)c1cccc(NC(=O)Nc2ccc(C)cc2)c1`, the activation (% of control) was 118%.

Take `CCOC(=O)CCNC(=O)N1CCCC(C(=O)c2ccccc2SC)C1` (stereo not drawn): the activation (% of control) was 92.5%.

In the case of `COc1cc(-c2cc(C(=O)OCC(=O)Nc3ccc4c(c3)OCO4)c3ccccc3n2)cc(OC)c1OC`, the activation (% of control) is 91.2%.

Consider `CCN1CCC2(CC1)N=C(c1ccc(F)cc1)C(=S)N2C(=O)c1ccc(C)cc1`, for which the activation (% of control) is 111%.

In the case of `O=C(Nc1ccc(-c2nnc(-c3ccccc3)o2)cc1)C1CCCO1` (stereo not drawn), the activation (% of control) is 168% (active).

Turning to `CCOc1cc(/C=C(/C#N)c2ccc(Cl)cc2)cc(Cl)c1OCC(=O)O`, the activation (% of control) was 56.1%.

On to `C/C(CCC(=O)OC[C@H]1O[C@H](C#Cc2ccccc2)C=C[C@@H]1Oc1ccc(C)cc1)=N\OC[C@@H](O)[C@H]1O[C@@H]2OC(C)(C)O[C@@H]2[C@H]1O`, for which the activation (% of control) is 106%.

Turning to `CCN(CC)S(=O)(=O)c1ccc(OC(C)C)c(N)c1`, the activation (% of control) is 98.6%.

Consider `COc1ccc(/C=C/C(=O)Nc2cccnc2)cc1OC`, for which the activation (% of control) was 112%.

Take `CC1(C)CC(N(Cc2ccccc2)C(=O)Cc2ccccc2)CCO1` (stereo not drawn): the activation (% of control) is 89.7%.

With `Cc1cccc(-n2c(O)c(C=Nc3ccccc3N)c(=O)[nH]c2=O)c1`, the activation (% of control) is 156% (active).

On to `Cc1ccnc(NC(=O)c2ccoc2C)c1`, for which the activation (% of control) was 127%.

Turning to `O=c1c2ccccc2nc(N/N=C/c2ccccc2)n1O`, the activation (% of control) was 113%.

Turning to `O=c1c(-c2ccccc2)coc2c(CN3CCOCC3)c(O)ccc12`, the activation (% of control) was 100%.

`COc1cc(OC)cc(-c2nc(=S)n3ccsc3n2)c1`: the activation (% of control) was 108%.
